# Measurements as given in PubChem BioAssay (EPA / NIEHS).
# Several values for one entry are separate records, joined by “and”; a condition that tells them apart may be missing. Equal values may be shown once. Records with an inconclusive call do not appear. Activity calls are given as the source filed them. The calls were made as follows, unless noted: active = hit-call score of the fitted dose curve at least 0.9, where 1 is the maximum; inactive = score below 0.9.
# How the values were obtained:
# [1] = ACEA_ER_80hr: ACEA Biosciences xCELLigence Real-Time Cell Analysis on Estrogen Receptor Agonism for Proliferation (AID 2282667; active = hit-call score of the fitted dose curve at least 0.9, where 1 is the maximum); conditions: T47D proliferation, impedance (xCELLigence), 80 h
# How it was run: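 T-47D cells monitored by electrical impedance (xCELLigence) with compound present throughout; 80 h timepoint, positive-direction fitting versus DMSO. Eight-point 1:4 dilutions from 100 uM final, duplicate plates.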
# [2] = APR_HepG2_CellCycleArrest_24hr: Apredica 24-hour HepG2 Assay for Cell Cycle Arrest (AID 2282905); conditions: imaging, actives raise or lower the signal;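 also: cell cycle arrest scored as ratio of 2N to 4N nuclear DNA content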
# How it was run: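 Readout: Hoechst 33342 nuclear DNA content by high-content fluorescent imaging, six images/well, 20x. Human HepG2 liver cells, 24 hr compound exposure, 0.39–200 uM, final DMSO 0.5% v/v. Gain or loss fitted relative to DMSO baseline.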
# [3] = APR_HepG2_NuclearSize_24hr: Apredica 24-hour HepG2 Assay for Nuclear Size (AID 2282907); conditions: high-content imaging, actives raise or lower the signal
# How it was run: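 Read-out: nuclear diameter from Hoechst 33342 (2 ug/mL) imaging of fixed HepG2 cells, 20x, six fields/well. Compounds ran at 0.39–200 uM for 24 hr, 0.5% DMSO final. Gain or loss was fitted bidirectionally relative to the DMSO baseline.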
# [4] = APR_HepG2_CellLoss_24hr: Apredica 24-hour HepG2 Assay for Cell Loss (AID 2282908); conditions: high-content imaging;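 as to AC50: fit in both directions so a hit may be cell loss or gain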
# How it was run: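 Read-out: Hoechst 33342-stained nuclei counted by automated fluorescence imaging after formaldehyde fixation and Triton permeabilization. Ten concentrations, 0.39 to 200 uM, duplicate wells, 0.5% DMSO final. Gain or loss of signal fitted relative to DMSO baseline.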
# [5] = APR_HepG2_MicrotubuleCSK_24hr: Apredica 24-hour HepG2 Assay for Microtubule CSK Stabilty (AID 2282909); conditions: HepG2 microtubule cytoskeleton imaging, actives raise or lower the signal
# How it was run: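 Read-out: alpha-tubulin immunofluorescence intensity by automated high-content imaging of fixed HepG2 cells after 24 h compound treatment. Ten concentrations, 0.39 to 200 uM, in duplicate; DMSO 0.5% v/v. Taxol positive control; DMSO-normalized bidirectional curve fitting.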
# [6] = APR_HepG2_MitoticArrest_24hr: Apredica 24-hour HepG2 Assay for Mitotic Arrest (AID 2282910); conditions: high-content imaging, actives raise or lower the signal
# How it was run: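 Treatment lasted 24 hr in the human HepG2 line at 0.39–200 uM, solvent held at 0.5% DMSO. Fixed cells were stained with Hoechst 33342 and anti-phospho-histone H3, imaged at 20x, and analysed by gain- or loss-of-signal fitting against DMSO.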
# [7] = APR_HepG2_MitoMembPot_24hr: Apredica 24-hour HepG2 Assay for Mitochondrial Membrane Potential (AID 2282911); conditions: imaging, actives raise or lower the signal
# How it was run: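 HepG2 cells exposed 24 h to 0.39–200 uM compounds in duplicate, 0.5% v/v DMSO final. MitoTracker Red CMXRos 250 nM loaded 30 min before formaldehyde fixation; high-content imaging at 20x, bidirectional fit versus DMSO.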
# [8] = APR_HepG2_MitoMass_24hr: Apredica 24-hour HepG2 Assay for Mitochondrial Mass (AID 2282912); conditions: high-content imaging, actives raise or lower the signal
# How it was run: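 HepG2, 24 hr dosing, 10 concentrations 0.39–200 uM in duplicate, DMSO 0.5% final. MitoTracker Red CMXRos 250 nM, 30 min pre-fix; 3.7% formaldehyde fix. Imaging-based fluorescence intensity; gain/loss fit vs DMSO baseline.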
# [9] = APR_HepG2_p53Act_24hr: Apredica 24-hour HepG2 Assay for p53 Activation (AID 2282913); conditions: high-content imaging, actives raise or lower the signal;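 also: p53 protein immunofluorescence averaged per cell in HepG2 with Hoechst nuclei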
# How it was run: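 HepG2 cells exposed 24 h to compounds at 0.39–200 uM in duplicate, 0.5% v/v DMSO final; fixed, permeabilized, stained with anti-p53 antibody and Hoechst 33342; fluorescence imaging; bidirectional curve fit versus DMSO.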
# [10] = APR_HepG2_CellCycleArrest_72hr: Apredica 72-hour HepG2 Assay for Cell Cycle Arrest (AID 2282914); conditions: high-content imaging, actives raise or lower the signal
# How it was run: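 HepG2 cells exposed 72 h in duplicate to 0.39–200 uM compound, 0.5% DMSO final. Formaldehyde-fixed, Hoechst 33342-stained nuclei imaged at 20x, six fields per well; DNA content per valid cell quantified by cell-cycle image analysis, bidirectional fit versus DMSO.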
# [11] = APR_HepG2_CellLoss_72hr: Apredica 72-hour HepG2 Assay for Cell Loss (AID 2282915); conditions: high-content imaging
# How it was run: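 HepG2 cells were exposed for 72 hr to compounds at 0.39–200 uM (ten concentrations, duplicate) in 0.5% v/v final DMSO. Nuclei were stained with Hoechst 33342 after 3.7% formaldehyde fixation, imaged at 20x, and counted; fits bidirectional versus DMSO.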
# [12] = APR_HepG2_P-H2AX_72hr: Apredica 72-hour HepG2 Assay for H2AX Phosphorylation (AID 2282916); conditions: imaging, actives raise or lower the signal;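 also: phospho-histone H2A.x immunostain intensity per cell marking DNA damage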
# How it was run: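 Readout: phospho-H2A.x immunofluorescence (FITC secondary) plus Hoechst nuclear stain, high-content imaging at 20x, six fields/well. HepG2, 72 hr compound exposure, 0.39–200 uM, final DMSO 0.5% v/v. Gain or loss fitted relative to DMSO baseline.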
# [13] = APR_HepG2_MitoMembPot_72hr: Apredica 72-hour HepG2 Assay for Mitochondrial Membrane Potential (AID 2282917); conditions: imaging, actives raise or lower the signal
# How it was run: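 HepG2 cells exposed 72 h to compounds at 0.39–200 uM (0.5% v/v DMSO, duplicates); MitoTracker Red CMXRos 250 nM loaded 30 min before 3.7% formaldehyde fixation, imaged by HCS fluorescence. Bidirectional fit versus DMSO.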
# [14] = APR_HepG2_MitoticArrest_72hr: Apredica 72-hour HepG2 Assay for Mitotic Arrest (AID 2282918); conditions: high-content imaging, actives raise or lower the signal
# How it was run: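 HepG2 cells treated 72 h at 0.39–200 uM, 0.5% DMSO final; formaldehyde-fixed, stained with Hoechst 33342 and phospho-histone H3 antibody, imaged by high-content fluorescence; bidirectional fit versus DMSO.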
# [15] = APR_HepG2_MicrotubuleCSK_72hr: Apredica 72-hour HepG2 Assay for Microtubule CSK Stabilty (AID 2282919); conditions: HepG2 microtubule cytoskeleton, high-content imaging, actives raise or lower the signal
# How it was run: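 Ten-point dosing (0.39–200 uM, 0.5% DMSO) of HepG2 for 72 hr, with taxol as the cytoskeletal positive control. The cells were formaldehyde-fixed and then stained with alpha-tubulin/Cy5 and Hoechst. Imaging at 20x used a −2 um Z offset for tubulin.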
# [16] = APR_HepG2_P-H2AX_24hr: Apredica 24-hour HepG2 Assay for H2AX Phosphorylation (AID 2282920); conditions: high-content imaging, actives raise or lower the signal
# How it was run: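 HepG2 cells dosed 24 h at 0.39–200 uM (10 points, duplicate, 0.5% DMSO final). Formaldehyde-fixed and permeabilized, then immunostained for phospho-H2A.x with Hoechst. Fluorescence quantified by high-content imaging, fitted bidirectionally versus DMSO.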
# [17] = APR_HepG2_StressKinase_72hr: Apredica 72-hour HepG2 Assay for Stress Kinase (AID 2282921); conditions: HepG2 stress kinase (phospho-c-Jun) imaging, actives raise or lower the signal
# How it was run: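 Phospho-c-Jun immunofluorescence measured by high-content imaging at 20x, six fields per well; bidirectional curve fitting against DMSO as baseline. Dosing: 0.39–200 uM, 72 h, 0.5% DMSO final.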
# [18] = APR_HepG2_StressKinase_24hr: Apredica 24-hour HepG2 Assay for Stress Kinase (AID 2282922); conditions: HepG2 stress kinase (phospho-c-Jun) imaging, actives raise or lower the signal
# How it was run: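 After 24 hr compound treatment (up to 200 uM, final DMSO 0.5% v/v), HepG2 cells are fixed and multiplex-labeled; phospho-c-Jun intensity is captured by high-content fluorescence imaging and analyzed relative to DMSO.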
# [19] = APR_HepG2_p53Act_72hr: Apredica 72-hour HepG2 Assay for p53 Activation (AID 2282923); conditions: high-content imaging, actives raise or lower the signal;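 also: average cellular p53 protein immunofluorescence intensity in HepG2 cells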
# How it was run: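 Readout: p53 immunofluorescence quantified by automated high-content imaging at 20x, six fields per well, nuclei located via Hoechst. Dosing ran 72 hr over ten concentrations from 0.39 to 200 uM; bidirectional curve fitting against DMSO baseline.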
# [20] = APR_HepG2_MitoMass_72hr: Apredica 72-hour HepG2 Assay for Mitochondrial Mass (AID 2282924); conditions: high-content imaging, actives raise or lower the signal;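 also: MitoTracker Red CMXRos stain intensity per cell imaged as mitochondrial mass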
# How it was run: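 Steps: treat HepG2 72 hr (0.39–200 uM, duplicate wells); load MitoTracker Red CMXRos, 250 nM, 30 min; fix with 3.7% formaldehyde, permeabilise with 0.5% Triton X-100; capture images, nuclei via Hoechst 33342; fit bidirectionally against DMSO.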
smiles,measurement,setting,value
CC#C[C@]1(O)CC[C@H]2[C@@H]3CCC4=CC(=O)CCC4=C3[C@@H](c3ccc(N(C)C)cc3)C[C@@]21C,AC50,[1],132 nM (active) and 56 nM (active) and 36.7 nM (active)
same,outcome,[2],inactive
same,outcome,[3],inactive
same,outcome,[4],inactive
same,outcome,[5],inactive
same,outcome,[6],inactive
same,outcome,[7],inactive
same,outcome,[8],inactive
same,outcome,[9],inactive
same,outcome,[10],inactive
same,outcome,[11],inactive
same,outcome,[12],inactive
same,outcome,[13],inactive
same,outcome,[14],inactive
same,outcome,[15],inactive
same,outcome,[16],inactive
same,outcome,[17],inactive
same,outcome,[18],inactive
same,outcome,[19],inactive
same,outcome,[20],inactive
C#C[C@]1(O)CC[C@H]2[C@@H]3CCC4=CC(=O)CC[C@@H]4[C@H]3CC[C@@]21C,AC50,[1],3.95 nM (active) and 5.39 nM (active) and 91.8 nM (active)
same,outcome,[2],inactive
same,outcome,[3],inactive
same,outcome,[4],inactive
same,outcome,[5],inactive
same,outcome,[6],inactive
same,outcome,[7],inactive
same,outcome,[8],inactive
same,outcome,[9],inactive
same,outcome,[10],inactive
same,outcome,[11],inactive
same,outcome,[12],inactive
same,outcome,[13],inactive
same,outcome,[14],inactive
same,outcome,[15],inactive
same,outcome,[16],inactive
same,outcome,[17],inactive
same,outcome,[18],inactive
same,outcome,[19],inactive
same,outcome,[20],inactive
NCC(F)(F)C(F)(F)C(F)(F)C(F)(F)C(F)(F)C(F)(F)C(F)(F)F,outcome,[1],inactive
CCCOc1sc(C(=O)N2CCC(c3cc(CN)ccc3F)CC2)c(C)c1Br,outcome,[1],inactive
same,AC50,[2],22.3 µM (active)
same,outcome,[3],inactive
same,AC50,[4],6.74 µM (active)
same,AC50,[5],15.6 µM (active)
same,AC50,[6],5.77 µM (active)
same,AC50,[7],7.27 µM (active)
same,outcome,[8],inactive
same,AC50,[9],4.2 µM (active)
same,outcome,[10],inactive
same,AC50,[11],7.86 µM (active)
same,AC50,[12],22.7 µM (active)
same,outcome,[13],inactive
same,AC50,[14],5.79 µM (active)
same,AC50,[15],6.58 µM (active)
same,AC50,[16],4.23 µM (active)
same,AC50,[17],32.1 µM (active)
same,outcome,[18],inactive
same,AC50,[19],47.1 µM (active)
same,AC50,[20],44.5 µM (active)
COCC(C)OCC(C)O (stereo unspecified),outcome,[1],inactive
same,outcome,[2],inactive
same,outcome,[3],inactive
same,outcome,[4],inactive
same,outcome,[5],inactive
same,outcome,[6],inactive
same,outcome,[7],inactive
same,outcome,[8],inactive
same,outcome,[9],inactive
same,outcome,[10],inactive
same,outcome,[11],inactive
same,outcome,[12],inactive
same,outcome,[13],inactive
same,outcome,[14],inactive
same,outcome,[15],inactive
same,outcome,[16],inactive
same,outcome,[17],inactive
same,outcome,[18],inactive
same,outcome,[19],inactive
same,outcome,[20],inactive
COc1ccc([N+](=O)[O-])cc1N,outcome,[1],inactive
same,outcome,[2],inactive
same,outcome,[3],inactive
same,outcome,[4],inactive
same,outcome,[5],inactive
same,outcome,[6],inactive
same,outcome,[7],inactive
same,outcome,[8],inactive
same,outcome,[9],inactive
same,outcome,[10],inactive
same,outcome,[11],inactive
same,outcome,[12],inactive
same,outcome,[13],inactive
same,outcome,[14],inactive
same,outcome,[15],inactive
same,outcome,[16],inactive
same,outcome,[17],inactive
same,outcome,[18],inactive
same,outcome,[19],inactive
same,outcome,[20],inactive
c1ccc2c(c1)ccc1ccccc12,outcome,[1],inactive
same,outcome,[2],inactive
same,outcome,[3],inactive
same,outcome,[4],inactive
same,outcome,[5],inactive
same,outcome,[6],inactive
same,outcome,[7],inactive
same,outcome,[8],inactive
same,outcome,[9],inactive
same,outcome,[10],inactive
same,outcome,[11],inactive
same,outcome,[12],inactive
same,outcome,[13],inactive
same,outcome,[14],inactive
same,outcome,[15],inactive
same,outcome,[16],inactive
same,outcome,[17],inactive
same,outcome,[18],inactive
same,outcome,[19],inactive
same,outcome,[20],inactive
